Here are results for eight compounds from PubChem BioAssay (NCI).

Some test systems named below: HCT-15 colon; SNB-75 CNS; SNB-19 CNS; U251 CNS; PC-3 prostate; SK-MEL-5 melanoma; UACC-62 melanoma; LOX IMVI melanoma; SK-MEL-28 melanoma; SK-MEL-2 melanoma; SN12C renal; UO-31 renal; TK-10 renal; ACHN renal; CAKI-1 renal; A498 renal; CCRF-CEM leukemia; MOLT-4 leukemia; EKVX NSCLC.
Holding throughout (assay): NCI-60 one-dose screen, 48 h (100 = growth as untreated, 0 = no growth, -100 = all killed)
Details in all cases: 10 µM unless noted

This is part of a sample that, as a whole, favours compounds with a hit. Of some 83,000 tested, about 20% had one in any assay.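 Each cell line was grown in a 96-well plate and treated with one concentration of compound for 48 hours. Values below 10 were considered active.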 Values without a mark were called inactive. Active and inactive are the calls of the source.

As to `C/C(=C(/c1ccccc1)c1ccc(OCC(O)CN2CCOCC2)cc1)c1ccccc1` (configuration not stated), the growth with HCT-15 colon is 53.8%; in the assay with SNB-75 CNS it was 91.4%; with SNB-19 CNS, 102%; in the assay on U251 CNS, 81.1%; with PC-3 prostate, 71.8%; with SK-MEL-5 melanoma, 87.1%. Besides, the growth with UACC-62 melanoma was 97%; with LOX IMVI melanoma, 87.9%; with SK-MEL-28 melanoma, 90%; in the assay with SK-MEL-2 melanoma it was 98.9%; in the assay with SN12C renal, 88.3%; in the assay on UO-31 renal, 73.7%. For the same compound, the growth in the assay on TK-10 renal was 94.3%; in the assay on ACHN renal, 98.8%; with CAKI-1 renal, 80.1%; with A498 renal, 91.6%; in the assay on CCRF-CEM leukemia it was 80.4%; in the assay on MOLT-4 leukemia, 61.5%.
On to `O=S(=O)(c1ccc(N/N=C\c2ccccc2)cc1)c1ccc(N/N=C/c2ccccc2)cc1`, for which the growth was 88.7% in the assay with HCT-15 colon; 87% in the assay on SNB-75 CNS; 81.4% in the assay with SNB-19 CNS; 66.6% with U251 CNS; 55.7% with PC-3 prostate; 74.7% in the assay on SK-MEL-5 melanoma. In addition, the growth with UACC-62 melanoma is 70.8%; in the assay with LOX IMVI melanoma, 63.4%; in the assay on SK-MEL-28 melanoma, 75.6%; with SK-MEL-2 melanoma, 76.5%; with EKVX NSCLC, 73.7%; in the assay with SN12C renal it was 64.9%. Besides, the growth in the assay with UO-31 renal was 88.3%; with TK-10 renal, 59.4%; with ACHN renal, 57.4%; with CAKI-1 renal, 67.7%; in the assay on CCRF-CEM leukemia, 88.7%; in the assay with MOLT-4 leukemia, 82.4%.
As for `Cc1cccc(Oc2ccc(Nc3ncnc4ccc(NC(=O)CNCCO)cc34)cc2Cl)c1`, the growth in the assay with HCT-15 colon was 62.6%; in the assay with SNB-75 CNS, 77.1%; in the assay on SNB-19 CNS it was 65.6%; with U251 CNS, 44.9%; with PC-3 prostate it was 61.4%; with SK-MEL-5 melanoma it was 77.6%. For the same compound, the growth with UACC-62 melanoma is 97.6%; with LOX IMVI melanoma it was 14.6%; in the assay on SK-MEL-28 melanoma, 68.8%; in the assay on SK-MEL-2 melanoma it was 87.8%; in the assay with EKVX NSCLC it was 34.9%; with SN12C renal, 39.4%. The growth is 41% in the assay with UO-31 renal; 39.8% with TK-10 renal; 27.1% with ACHN renal; 52.9% in the assay with CAKI-1 renal; 49.7% with A498 renal; 72.3% in the assay on CCRF-CEM leukemia. Moreover, the growth in the assay on MOLT-4 leukemia was 62%.
On to `O=C(NCCN1CCOCC1)OCc1nc2nc(Cl)nc(N3CCOCC3)c2[nH]1`, for which the growth in the assay on HCT-15 colon is 16.4%; with SNB-75 CNS, 1.3% (active); in the assay with SNB-19 CNS it was 36.2%; in the assay with PC-3 prostate it was 24%; in the assay on SK-MEL-5 melanoma, -29.7% (active); in the assay on UACC-62 melanoma, 35.1%. Moreover, the growth with LOX IMVI melanoma was 16.5%; in the assay with SK-MEL-28 melanoma, 61.9%; in the assay with SK-MEL-2 melanoma it was 18.9%; in the assay on EKVX NSCLC, 95.2%; in the assay on SN12C renal, 29.2%; in the assay with UO-31 renal, 39.6%. Further, the growth in the assay on TK-10 renal was 71%; in the assay with ACHN renal, 33.1%; in the assay on CAKI-1 renal it was 25.2%; in the assay on A498 renal, -8.24% (active); in the assay with CCRF-CEM leukemia, 5.93% (active).
For the compound `N/C(=N\N=C\c1cc2ccccc2s1)N/N=C/c1cc2ccccc2s1`, the growth in the assay on HCT-15 colon was 105%; in the assay with SNB-75 CNS, 95.5%; in the assay with SNB-19 CNS, 97%; in the assay on U251 CNS it was 113%; in the assay on PC-3 prostate, 97.4%; in the assay with SK-MEL-5 melanoma, 98%. In addition, the growth with UACC-62 melanoma is 95.3%; in the assay with LOX IMVI melanoma, 100%; with SK-MEL-28 melanoma it was 106%; in the assay with SK-MEL-2 melanoma it was 109%; in the assay on EKVX NSCLC, 95.6%; in the assay on SN12C renal it was 96.9%. Moreover, the growth with UO-31 renal is 87.7%; in the assay on TK-10 renal, 115%; in the assay on ACHN renal, 107%; in the assay on CAKI-1 renal, 95.3%; in the assay with A498 renal, 96.5%; in the assay with CCRF-CEM leukemia, 99.2%. The growth in the assay on MOLT-4 leukemia is 101%.
Turning to `COc1ccc(-c2nc(N/N=C/c3ccco3)nc(N3CCOCC3)c2C#N)cc1`, the growth was 88.3% with HCT-15 colon; 15.6% in the assay on SNB-75 CNS; 88.9% in the assay with SNB-19 CNS; 91.8% with U251 CNS; 59.5% in the assay on PC-3 prostate; 80.4% in the assay with SK-MEL-5 melanoma. The growth in the assay on UACC-62 melanoma is 75.6%; with LOX IMVI melanoma, 88.3%; in the assay on SK-MEL-28 melanoma, 80.8%; in the assay on SK-MEL-2 melanoma, 91.4%; with EKVX NSCLC, 82.3%; with SN12C renal it was 80.2%. In addition, the growth in the assay with UO-31 renal is 28.7%; with TK-10 renal it was 89.8%; in the assay on ACHN renal, 78.3%; in the assay on CAKI-1 renal it was 59%; in the assay on A498 renal, 6.67% (active); in the assay with CCRF-CEM leukemia, 74.2%. The growth in the assay with MOLT-4 leukemia is 62.2%.
For the compound `CCCN=C(N)c1ccc(NC(=O)c2ccc(C(=O)Nc3ccc(C(N)=NCCC)cc3)cc2)cc1`, the growth with HCT-15 colon is 99.7%; in the assay with SNB-75 CNS it was 78.1%; in the assay with SNB-19 CNS it was 105%; in the assay with U251 CNS it was 107%; in the assay with PC-3 prostate, 90.8%; in the assay with SK-MEL-5 melanoma, 27.2%. The growth in the assay with UACC-62 melanoma was 90.2%; with LOX IMVI melanoma, 108%; in the assay with SK-MEL-28 melanoma, 110%; in the assay with SK-MEL-2 melanoma, 97.2%; in the assay on EKVX NSCLC, 96.1%; with SN12C renal, 93.1%. Besides, the growth was 79.8% in the assay on UO-31 renal; 99% in the assay with TK-10 renal; 91.8% in the assay on ACHN renal; 95% with CAKI-1 renal; 108% with CCRF-CEM leukemia; 78.2% with MOLT-4 leukemia.
`COc1ccc(NC(=O)c2sc3nc(C)c(C(=O)CCc4cccc(OC)c4)cc3c2N)cc1`: the growth is 46.7% with HCT-15 colon; 65.7% in the assay on SNB-75 CNS; 73.5% in the assay with SNB-19 CNS; 78.3% in the assay on U251 CNS; 79.5% in the assay with PC-3 prostate; 61.9% in the assay with SK-MEL-5 melanoma. For the same compound, the growth is 63.7% in the assay on UACC-62 melanoma; 75.4% with LOX IMVI melanoma; 83% with SK-MEL-28 melanoma; 53.2% in the assay with SK-MEL-2 melanoma; 82.8% in the assay on EKVX NSCLC; 73% in the assay with SN12C renal. The growth in the assay with UO-31 renal is 51%; in the assay with TK-10 renal, 85.4%; in the assay with ACHN renal it was 95.2%; with CAKI-1 renal, 71%; in the assay on A498 renal, 19.2%; in the assay with CCRF-CEM leukemia, 65.4%. In the assay on MOLT-4 leukemia, the growth was 48.1%.
